The results in this text go back to PubChem BioAssay (NCATS).

The list shows a part of the results. Entries that show only a call come without a potency. Results filed as inconclusive are left out. Calls of active or inactive are those of the source. Calls follow the shape of the full dose curve.
Potency is read from the fitted curve at half-maximal effect.

Chain of Papain (Carica papaya) (P00784 whole entry, looked up): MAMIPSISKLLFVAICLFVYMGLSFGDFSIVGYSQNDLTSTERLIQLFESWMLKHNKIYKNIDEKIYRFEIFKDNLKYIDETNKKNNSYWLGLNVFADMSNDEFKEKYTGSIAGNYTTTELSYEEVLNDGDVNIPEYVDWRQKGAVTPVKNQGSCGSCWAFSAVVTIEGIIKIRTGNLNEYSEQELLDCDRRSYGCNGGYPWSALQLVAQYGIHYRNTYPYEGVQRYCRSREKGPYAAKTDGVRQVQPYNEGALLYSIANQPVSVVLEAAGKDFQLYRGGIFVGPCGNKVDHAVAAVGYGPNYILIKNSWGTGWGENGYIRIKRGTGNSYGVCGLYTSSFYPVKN

The target in the assay is Papain (Carica papaya) (UniProt P00784). The assay can be described thus: Selectivity profile for inhibitors of NSP2Pro chikungunya virus (CHIKV): Papain Counterscreen (AID 1964104). To be noted: purified papain protease activity, enzymatic inhibition; series mostly up to 51 µM. From the text:
PI: Natalia J. Martinez Ph.D.
National Center for Advancing Translational Sciences (NCATS),
National Institute of Health (NIH), Rockville, Maryland
Chikungunya virus (CHIKV) is a mosquito-borne RNA virus that has emerged as one of the most important global arboviral threats in the last decade. Although the first CHIKV vaccine has recently been FDA approved for use in healthy adults at increased risk, to date, there are no available antiviral drugs for CHIKV infection. CHIKV nsP2 protease plays a crucial role in the processing of the viral polypeptide precursor to release enzymes required for viral replication, thus making it a promising drug target for antiviral discovery. Here, we established a high-throughput pipeline to identify small molecule inhibitors of nsP2 proteolytic activity. The pipeline is composed of a suite of 1,536-well in vitro assays to support quantitative high-throughput (qHTS) screening campaigns. Specifically, we developed a fluorescence resonance energy transfer (FRET)-based assay using a fluorogenic peptide substrate encompassing an endogenous cleavage site and purified recombinant protease domain (nsP2pro). Using this assay, we interrogated ~37,000 small molecules, including those in drug repurposing libraries as well as chemically diverse and medicinal chemistry-friendly compounds. Hits were selected for follow-up validation against full-length nsP2 and an additional peptide. FRET-based 1,536-well assays for papain, hepatitis C virus NS3-4A, and human furin proteases were implemented to characterize compound selectivity. […] Novel compounds were identified to be potential nsP2 inhibitors and molecular docking analyses were performed to explain the binding mode of selected hits. In vitro antiviral activity was evaluated for a subset of compounds using a high-throughput CHIKV infection assay. To our knowledge, the pipeline presented here is unprecedented for CHIKV antiviral discovery research.
PROTOCOL TABLE (as described by Inglese J, Shamu CE and Guy RK. 2007)
SEQUENCE No. (e.g., 1, 2, 3, etc.); […] (e.g., Cells, Incubation, Reagent, etc.); VALUE; DESCRIPTION.
1a; Reagent; 3 uL; Papain in assay buffer.
1b; Reagent; 3uL; Assay buffer
2; Compound; 17 nL; Echo 655 acoustic dispenser (Beckman Coulter).
3; Incubation; 15 min; room temperature in the dark.
4: Reagent; 1 uL; Z-FR-AMC in assay buffer.
5; Incubation; 15 sec, 271g; centrifugation.
6; Detection; Fluorescence; time 0, Viewlux microplate reader (PerkinElmer) 355 nm excitation, 460 nm emission
7; Incubation; 10 min; room temperature
8; Detection; Fluorescence; time 10; ViewLux microplate reader (PerkinElmer), 355 nm excitation, 460 nm emission.
NOTES (numbers refer to sequence numbers above).
1a. Medium-binding black solid-bottom Greiner plates (cat. 789176-F). Dispense 3 uL of 1.33X papain in assay buffer (100 mM sodium acetate, pH 5.5, 5 mM dl-cysteine, 0.01% Tween-20 v/v) to columns 1, 2, 5-48 via Wako/Kalypsys dispenser. Papain (cat. P4762, Sigma) was dispensed to produce 5 nM final concentration. Enzyme solution kept on ice during experiment. Prepare papain as 50% glycerol (v/v) at final concentration of 10 mg/mL (427 uM, 100 U/mL). Sources: microplates (Greiner 789176-F), papain (Sigma P4762), sodium acetate (Bioworld 40120009-2), cysteine (Sigma 861677), Tween-20 (Sigma P1379), water (GIBCO 10977-015; Gibco).
1b. Dispense 3 uL of assay buffer (100 mM sodium acetate, pH 5.5, 5 mM dl-cysteine, 0.01% Tween-20 v/v) to columns 3 and 4 via Wako/Kalypsys dispenser. Assay buffer solution kept on ice during experiment.
2. Compound addition by single pin transfer (17 nL) using Wako pintool. Compound solutions in source plate: 169 nM to 10 mM DMSO stock solutions. Final concentrations: 0.664 nM to 39.2 uM, respectively. Final DMSO concentration: 0.5% (v/v).
3. RT incubation. Kalypsys lids used as microplate coverings. Protected from light.
4. […]
As to `C[C@@H]1C[C@@H](O)[C@@]23CO[C@]2(CO)C[C@@H](O)CC3[C@@]12CC(c1ccoc1)OC2=O` (stereo partly specified), the Potency entry is “inactive”.
The same measure for `CC(=O)N[C@@H](C(=O)O[C@H]1CCC(C)(C)[C@@H]2CCC3=C(COC3=O)[C@@]12C)C(C)C`: “inactive”; for `O=C(O)c1cccc(-n2[nH]c(-c3ccccc3)cc2=O)c1`: “inactive”.
Next, `CCc1ccccc1NC(=O)c1cnn(-c2ccc(F)cc2)c1C1CCNCC1`: “inactive”; `CO[C@]1(NC(=O)CSC(F)F)C(=O)N2C(C(=O)O)=C(CSc3nnnn3CCO)CO[C@H]21`: 6.51 µM (active).
For the compound `Cc1c(S(=O)(=O)O)oc2c1C(=O)C(=O)c1c-2ccc2c1CCCC2(C)C`, the Potency was 18.3 µM (active).
The same measure for `C[C@@H]1[C@H](O)[C@@H]2OC(=O)C3=C2[C@H](CCC3)[C@@]12C[C@@H](c1ccoc1)OC2=O`: “inactive”; for `CCOc1ccc(N(Cc2ccccc2)C(=O)c2nc(S(C)(=O)=O)ncc2Cl)cc1`: “inactive”; for `Oc1ccc(OC2CCCCO2)cc1` (stereo unspecified): “inactive”.
The same measure for `CCOc1ccc(NC(=O)c2c(NC(=O)Cc3ccccc3)sc3c2CCCCC3)cc1`: “inactive”; for `CCOc1ccc(NC(=O)c2c(NC(=O)Cc3ccccc3)sc3c2CCC(C)C3)cc1` (stereo unspecified): “inactive”; for `C[C@@H]1O[C@@H](O[C@@H]2[C@@H](O)[C@H](OCCc3ccc(O)c(O)c3)O[C@H](CO[C@@H]3O[C@H](CO)[C@@H](O)[C@H](O)[C@H]3O)[C@H]2OC(=O)/C=C/c2ccc(O)c(O)c2)[C@H](O)[C@H](O)[C@H]1O`: “inactive”.
Next, `Cc1ccc(N[S+](=O)([O-])c2cc3c(cc2N[C@@H](C)CO)NC(=O)CC3)cc1N[C@@H](C)CO`: “inactive”; `COC([CH2][Hg])CNC(=O)c1ccccc1OCC(=O)O` (stereo unspecified): “inactive”.
Consider `CCC(C)C(=O)OC1C(C)C2(O)C(C=C(CO)CC3(O)C(=O)C(C)=CC32)C2C(C)(C)C12OC(=O)C(C)C` (stereo unspecified), for which the Potency entry was “inactive”.
The same measure for `Cn1nnnc1Sc1ncnc2n[nH]c(-c3cccc(S(C)(=O)=O)c3)c12`: “inactive”.
